Screening data (PubChem)
mHTT CaM bind: inhibitors of human mutant huntingtin-calmodulin interaction; AlphaScreen His-mHTT/GST-CaM binding, luminescence; inhibition, % at 15 µM; P42858; 190,000 compounds, 3.6% hits
Pf apPOL inh: Pf-apPOL DNA polymerase inhibition. inhibition, % at 10 µM. 210,000 compounds, 0.25% hits. Recombinant Pf-apPOL, molecular beacon fluorescence, 1.5 h
A number is an active result; . = inactive; / = no result given. Shown is part of a subset that was picked to be rich in hits. Cut-off read from the data, not from the text of the source: active = inhibition above about 50%; inactive = the rest.

SMILES	mHTT CaM bind	Pf apPOL inh
COc1ccc(OC)c(/C=C2/C(=N)N3N=C(C)SC3=NC2=O)c1	.	.
COc1cccc2cc(C(=O)Nc3sc(-c4ccccc4)cc3C(N)=O)oc12	.	.
Cc1ccc(NCC(O)Cn2c(C)c(C)c3ccccc32)cc1 (stereo not drawn)	.	.
CC1=NN(c2cc(Cl)ccc2Cl)C(=O)/C1=C/c1cccn1-c1ccc(S(N)(=O)=O)cc1	63	.
Cc1ccc(C(=O)N2CCC(CCNS(=O)(=O)c3cccc4nsnc34)CC2)cc1	51.5	.
Cc1ccc(-c2nc3cc(N)ccc3o2)cc1C	.	.
COc1cc(C2Oc3ccc(Cl)cc3C3CC(c4ccco4)=NN32)cc(OC)c1OC (stereo not drawn)	63	.
COc1ccccc1C1=NN(C(=O)CN2CCOCC2)C(c2ccccc2Cl)C1 (stereo not drawn)	.	.
CC(C)(C)c1ccc(OCC(O)CN2CCN(Cc3ccc4c(c3)OCO4)CC2)cc1 (stereo not drawn)	.	.
Cc1nc2cc(NC(=O)CCC3NC(=O)c4ccccc4NC3=O)ccc2s1 (stereo not drawn)	.	.
N=c1n(CCO)c2ccccc2n1Cc1ccc(Cl)c(Cl)c1	.	.
O=C1CN(C(=O)CCC2CCCC2)C(c2ccc(F)cc2)c2cc(F)ccc2N1 (stereo not drawn)	.	.
CC(=O)C1=C(C)NC(SCC(=O)c2ccc([N+](=O)[O-])cc2)=C(C#N)C1c1cccc(C)c1 (stereo not drawn)	64	.
CC(=O)C1=C(C)NC(SCC(=O)c2cccc([N+](=O)[O-])c2)=C(C#N)C1c1cccc(C)c1 (stereo not drawn)	62	.
Fc1ccc2c(c1)Sc1ccccc1N2	74	.
COc1ccc(NC(=O)C(N)Cc2c[nH]c3ccccc23)cc1 (stereo not drawn)	.	.
COc1ccc(Br)cc1/C=C1/N=C(C2CCCCC2)OC1=O	.	.
CN1CCN(c2ccc(C(=O)c3ccc(Br)cc3)cc2[N+](=O)[O-])CC1	57	.
Cc1c(N=Cc2cc([N+](=O)[O-])c(Cl)cc2Cl)c(=O)n(-c2ccccc2)n1C	.	.
CCOc1ccc(-c2cccc(NC(=O)c3ccc(F)cc3F)c2)nn1	.	.
O=C(CN1CCC(c2nnc(C3CC3)o2)CC1)N1CCN(c2ccccc2)CC1	.	.
Cc1ccc(-n2nc3c(c2NC(=O)c2cccc(Br)c2)CS(=O)C3)cc1 (stereo not drawn)	.	.
O=C(c1ccc2c(c1)C1C=CCC1C(c1cccc([N+](=O)[O-])c1)N2)N1CCCCC1 (stereo not drawn)	81	.
O=C1Nc2ccccc2SC1c1ccccc1 (stereo not drawn)	/	.
CC(=O)N1CCN(C2CCN(CCc3ccccc3)CC2)CC1	.	.
SMILES	mHTT CaM bind	Pf apPOL inh
COc1cc([N+](=O)[O-])cc2c1NC(c1ccccc1)C1CC=CC21 (stereo not drawn)	.	.
COc1ccc(CCN2C(=O)C3C4C=CC(O4)C3C2=O)cc1OC (stereo not drawn)	.	.
O=C(CCN1CCCCC1)Nc1c(-c2ccccc2)c2cc(Br)ccc2[nH]c1=O	98.7	.
O=C(c1ccc(Br)cc1)N1CCN(c2ccc([N+](=O)[O-])cc2)CC1	.	.
Cc1ccc(C)c(N=C2C(=O)Nc3ccc(Br)cc32)c1	.	.
c1ccc(-c2ccccn2)nc1	/	.
Cc1cccnc1NC(=O)c1c(O)c2cccc3c2n(c1=O)CC3	80	.
N#CC1=C(N)Oc2n[nH]c(-c3ccc(Cl)cc3)c2C1c1ccc(F)cc1 (stereo not drawn)	.	.
O=[N+]([O-])c1ccc(C=Cc2ccc([N+](=O)[O-])cc2S(=O)(=O)O)c(S(=O)(=O)O)c1	/	.
CCOC(=O)ON1C(=O)c2ccccc2N2COc3ccccc3C12 (stereo not drawn)	100	/
O=C(Nc1cccc(N2CCCCC2=O)c1)c1ccc(Br)o1	.	.
COc1ccc(-c2[nH]ncc2Oc2ccc(Cl)cc2)c(O)c1	65.9	.
O=[N+]([O-])c1c(Cl)cc(O)c2c1C1C=CCC1C(C1CC=CCC1)N2 (stereo not drawn)	80.0	.
CC(C)C(=O)NC(c1ccco1)c1cc(Cl)c2cccnc2c1O (stereo not drawn)	.	.
NS(=O)(=O)c1ccc2c(c1)C1C=CCC1C(C1CC=CCC1)N2 (stereo not drawn)	94.9	.
Cc1ccc(NC(=O)C2CCC(N3C(=O)c4ccccc4C3=O)CC2)cc1Cl (stereo not drawn)	.	.
COCCNC(=O)CN1C(=O)/C(=C/c2ccccc2C)Sc2ccccc21	.	.
O=C(CS(=O)(=O)c1cn(Cc2ccccc2Cl)c2ccccc12)Nc1ccc(F)cc1	.	.
COc1cc(C(C)=O)ccc1OCC(O)CNC1CCCCCC1 (stereo not drawn)	.	.
Cc1ccnc(SCc2cc(=O)c(OC(=O)Cc3ccc([N+](=O)[O-])cc3)co2)n1	88	.
COc1cccc(CN2CCc3nc(Nc4ccccc4)ncc3C2)c1	.	.
CCCCC1C(=O)N(c2ccccc2)N(c2ccccc2)C1=O	/	.
